# Screens as filed in PubChem BioAssay.
# A selection: hits, their analogues and other compounds. The true share with any hit is near 3.5%.
# TEAD-YAP inh: TEAD-YAP interaction inhibition; actives 1.4% (n = 640,000); inhibition, % at 9.12 µM; HEK-TIYL cells, TEAD-Gal4/YAP UAS-luciferase luminescence; in the data active = inhibition above about 32%;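 also: 0% = median of test compound wells and 100% = reference inhibitor wells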
# FBW7 activator: activators of human E3 ligase FBW7. Q969H0. AlphaScreen FBW7–phospho-cyclin E peptide binding, activator screen. normalized activity (activation), % at 26.1 µM. actives 0.13% (n = 650,000). AID 1259310; in the data active = normalized activity above about 1.9%;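 also: purified mutant Fbw7 with reduced substrate affinity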
# MITF inh: inhibitors of human MITF. O75030. AlphaScreen MITF homodimerization, bead proximity signal. inhibition, % at 2.6 µM. actives 0.91% (n = 650,000); in the data active = inhibition above about 50%;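 also: 0% = vehicle wells with protein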
# Target sequence (O75030 whole entry, looked up): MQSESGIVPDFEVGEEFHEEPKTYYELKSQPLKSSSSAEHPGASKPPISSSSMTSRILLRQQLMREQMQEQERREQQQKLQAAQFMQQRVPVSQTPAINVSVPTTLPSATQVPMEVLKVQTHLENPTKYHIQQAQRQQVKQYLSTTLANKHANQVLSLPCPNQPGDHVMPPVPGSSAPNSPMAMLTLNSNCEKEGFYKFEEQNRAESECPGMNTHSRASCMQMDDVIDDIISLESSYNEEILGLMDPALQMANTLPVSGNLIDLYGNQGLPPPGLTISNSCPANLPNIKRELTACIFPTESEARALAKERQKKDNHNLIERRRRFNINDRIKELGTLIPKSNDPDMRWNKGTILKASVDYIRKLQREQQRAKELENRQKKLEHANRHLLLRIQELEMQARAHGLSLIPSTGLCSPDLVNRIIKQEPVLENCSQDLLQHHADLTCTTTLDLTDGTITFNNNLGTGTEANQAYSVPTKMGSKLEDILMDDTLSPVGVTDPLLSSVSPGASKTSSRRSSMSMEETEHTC
# GPR151 activ: human GPR151 activation | Q8TDV0 | PathHunter beta-arrestin GPR151 cells, luminescence | activation, % at 11.2 µM | actives 1% (n = 650,000) | AID 1508602; in the data active = activation above about 4.9%;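 also: 0% = median of compound wells and 100% = cells with positive control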
# Numbers without * were called inactive; ! = not active in a repeat.
SMILES,TEAD-YAP inh,FBW7 activator,MITF inh,GPR151 activ
CCOc1cc(/C=N/n2cnnc2)cc(I)c1O,-2,0,65*,1
O=C(Nc1nc2ccc(F)cc2s1)c1ccccc1Oc1ccccc1,-5,-1,1,4
Oc1c(CN2CCN(Cc3ccc4cccnc4c3O)CC2)ccc2cccnc12,38*,0,114*,-2
O=C(c1cnn(-c2ccccc2)n1)N1CCN(c2cc(N3CCCCC3)ncn2)CC1,-12,0,6,-1
COc1ccc(CNS(=O)(=O)c2ccc(F)c(C(=O)Nc3cccc(C)c3)c2)cc1,11,0,3,2
CC(=O)CC1OC(=O)C(Oc2ccccc2)=C1Br (stereo not given),-1,0,1,0
COc1cccc(O)c1O,43*,0,90*,-2
CCC(C)NP1(=O)C=C(c2ccccc2)OC(c2ccccc2)=C1 (stereo not given),-5,1,20,2
Cc1cc(C(=O)CN2C(=O)C3CC=CCC3C2=O)c(C)n1CC1CCCO1 (stereo not given),36*,0,-2,1
CC(=O)Nc1ccc(Nc2nc(Nc3nc4ccccc4n3C)nc3c2ncn3-c2ccsc2)cc1,43*,0,7,0
COc1ccc(C(=O)Oc2coc(CSc3ncccn3)cc2=O)cc1,0,0,4,-2
Cc1cccc(C(=O)Nc2sc3c(c2C(=O)O)CCCC3)c1,70*,0,0,-6
Cc1[nH]c2ccccc2c1CCNC(=O)c1ccc(Cl)c([N+](=O)[O-])c1,-10,0,10,1
COc1ccc(-c2cnc(NC3CC3)nc2)cc1,38*,0,10,-8
COc1cccc(C2/C(=C(\O)c3ccccc3)C(=O)C(=O)N2c2nc3ccccc3s2)c1 (stereo not given),0,0,-3,1
COc1ccc(Cl)cc1C(=O)Nc1nc2ccccc2[nH]1,66*,0,0,-10
COc1cc(SC)ccc1C(=O)N1CCN(c2cccc(Cl)c2)CC1,51*,0,11,1
COCCCNC(=O)c1ccc2c(c1)N=C(C)c1c(C)ccc(C)c1S2,56*,0,8,0
NC1=NC(=O)/C(=C/C=C/c2ccc([N+](=O)[O-])o2)S1,35*,0,98*,0
COc1cc(/C=C2\C(=O)NC(=O)N(c3ccc(O)cc3)C2=O)ccc1O,4,0,-3,-1
Cc1csc2ncc(C(=O)NCCCO)c(=O)n12,11,0,-6,-1
COc1ccccc1/C=N/N=C1/NC(=O)C(CC(=O)Nc2ccc(Cl)cc2)S1 (stereo not given),3,0,-2,1
COc1ccc(-c2cnnc(N/N=C/c3ccc(O)c(OC)c3)n2)cc1,36*,0,10,2
CCN(CC)S(=O)(=O)c1ccc(-c2csc(=Nc3ccc(F)cc3)n2CCc2ccc(OC)cc2)cc1,-2,0,16,0
COC(=O)N1CCN(Cc2ccc3c(c2)OCO3)CC1,-8,1,2,-1
SMILES,TEAD-YAP inh,FBW7 activator,MITF inh,GPR151 activ
Cc1cc(C(=O)C(=O)O)c(C)n1-c1cnccn1,1,0,-2,-1
Cn1nnnc1Sc1ccc(C(N)=O)cc1[N+](=O)[O-],-4,0,5,2
O=C(CN1Cc2ccccc2C1=O)Nc1ccccn1,-2,0,5,-1
CC1c2cccn2CCN1S(=O)(=O)c1c(Cl)cccc1Cl (stereo not given),3,0,16,0
COc1ccc(-c2cccc3cnc(NC4CCC(C(=O)N5CCCC5)CC4)nc23)cc1F (stereo not given),83*!,2,9,-2
CCN1/C(=C/c2ccc3cc(C)ccc3[n+]2CCO)Sc2ccccc21,58*,0,26,0
COc1ccc(OCC(=O)N2c3ccccc3Sc3ccc(Cl)cc32)cc1,-6,0,0,1
O=C(NCc1ccccc1)c1ccc2cncc(-c3ccccc3)c2n1,66*,0,60*,-1
COc1ccc(C(=O)Nc2cc(Cl)ccc2C(=O)O)cc1,6,0,15,-1
Oc1ccc(CCNc2cc(Nc3cnccn3)ncn2)cc1,46*,0,-11,3
CCCc1ccc(-c2ccc(C(=O)Oc3ccccc3F)cc2)nc1,55*,0,11,5
CCCC(=O)NC(c1ccc(OC)cc1)c1c(O)ccc2ccccc12 (stereo not given),44*,0,-15,0
CCOC(=O)C1=C(C)N=c2s/c(=C\c3cccc(OC)c3)c(=O)n2C1c1ccc(OC)c(OC)c1 (stereo not given),-1,0,-8,0
O=C(Nc1ccc(Cc2ccncc2)cc1)c1ccc(Br)cc1,39*,0,6,3
